Test [1] can be described thus: viability loss with induced miR-34 in A549 – imaging, A549 dox-inducible miR-34, nuclei and caspase counts, primary screen (AID 1347080). To be noted: A549 miR-34 inducible, Hoechst nuclei count, 48 h.
A short description of test [2]: MELAS cybrid and Rieske KO viability enhancers – cell-based, MELAS cybrids, Rieske KO mouse fibroblasts, CellTiter-Glo, primary screen (AID 1508586;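 active means mean z-score across replicates of 1.96 or higher in either the MELAS or the Rieske mutant cell line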;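 further: z relative to plate mean and SD of compound and empty wells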). To be noted: low glucose.
The nature of test [3]: galactose survival enhancers in mitochondrial complex I cybrids – cell-based, galactose medium, ATP luminescence, primary screen (AID 1645843;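 active means z-score of at least 1.8 in each of two replicates, scored against plate mean and spread of sample wells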;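 further: positive z means more ATP and so rescue of galactose-driven cybrid death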). The conditions noted are these: complex I mutant cybrid cells, 72 h, stronger effect = higher value.
A short description of test [4]: compounds altering viability of human ES cells (AID 493140; call rule not given here;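 further: cells exposed to compounds for four days before counting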). The conditions noted are these: human embryonic stem cell survival screen; stronger effect = higher value.
Test [5] can be described thus: P. berghei load reduction in hepatocytes – cell-based, HepG2, luciferase luminescence, HepG2 viability, primary screen (AID 624349; in the data active means parasite load remaining mostly below about 12%, no sharp cut-off; inactive means mostly above about 10%;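 further: 100% = mean of DMSO negative control wells on the same plate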). The conditions noted are these: P. berghei liver stage in HepG2, luciferase luminescence, concentration not given here; parasite load remaining: stronger effect = lower value; viability: measured here: HepG2 viability without parasites.
Test [6] addresses ATP-dependent translocase ABCB1 (Homo sapiens) (UniProt P08183). Put plainly: P-glycoprotein substrate transport blockade – cell-based (AID 377; in the data active means fluorescence slope change above about 50%). The conditions noted are these: MDR1-expressing cells, fluorescent substrate accumulation slope; stronger effect = higher value; concentration not given here.
A short description of test [7]: blockers of polyQ-driven CASP3 activation – cell-based (AID 1583). To be noted: polyglutamine-induced caspase-3 activation, cell assay; stronger effect = higher value;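 tested at 10 µM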.
A short description of test [8]: yeast 75Q aggregation reduction – 75Q-TubU reporter (AID 1593). To be noted: Yeast 75Q polyglutamine aggregation reporter.
Test [9] is described as follows: restoration of touch response, mutant HTT neurons – whole organism, C. elegans mechanosensory neurons, N-terminal huntingtin (AID 1599). To be noted: C. elegans polyQ-huntingtin mechanosensory neurons, stronger effect = higher value.
The nature of test [10]: blockers of cytochrome c efflux from mitochondria – biochemical, purified mitochondria (AID 1603).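 Further: mouse liver mitochondria challenged with calcium chloride; signal normalized to the plate average as 100%.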 To be noted: stronger effect = lower value.
The nature of test [11]: polyglutamine aggregate formation blockers (AID 1604). To be noted: polyglutamine-induced protein aggregation inhibition assay; stronger effect = higher value; tested at 2.5 µM.
Test [12] in a line: glutamate transport activators, MN-1 cells, MN-1 cell line (AID 1612).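 Further: tested at 1 µM final; 0% = mean of DMSO vehicle wells on each plate; positive means more glutamate uptake than control and negative means less.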 To be noted: MN-1 motor neuron cells, stronger effect = higher value.
Test [13] can be described thus: GFP-Q80 aggregate reduction, neuronal-like cells, cell-based, NGF-treated PC12, GFPQ80 (AID 1614).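 Further: lower means fewer inclusions and 0 means no inclusions at all.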 To be noted: PC12 NGF-treated GFP-polyQ80 inclusion reduction.
Test [14] in a line: 75Q-TubH aggregate inhibition, S. cerevisiae, yeast (AID 1616). To be noted: S. cerevisiae 75Q-TubH polyglutamine aggregation suppression; stronger effect = higher value.
The mark [15] stands for this setting: stronger effect = lower value, cell number ratio, induced over uninduced.
Setting [16] is: measured here: relative caspase fold change +Dox/-Dox.
[17] abbreviates: measured here: total cells with miR-34 induction, stronger effect = lower value.
The mark [18] stands for this setting: measured here: total cells without miR-34 induction.
[19] abbreviates: MELAS cybrid survival, CellTiter-Glo 48 h, stronger effect = higher value.
Where [20] appears, read: Rieske KO mouse fibroblast survival, CellTiter-Glo 72 h.

The results in this text go back to PubChem BioAssay.

Values joined by “and” are separate entries in the source; they are usually repeats but may differ in a detail not shown here. Identical values can stand only once. Inconclusive results are not listed. For part of these data: Potency and affinity values are given separately. Active and inactive are the calls of the source.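 How the source made its calls, unless noted: active means compounds whose cell count with miR-34 switched on is under 0.7 times the count with it off; inactive means the rest.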

Chain of ATP-dependent translocase ABCB1 (Homo sapiens) (P08183 whole entry, looked up): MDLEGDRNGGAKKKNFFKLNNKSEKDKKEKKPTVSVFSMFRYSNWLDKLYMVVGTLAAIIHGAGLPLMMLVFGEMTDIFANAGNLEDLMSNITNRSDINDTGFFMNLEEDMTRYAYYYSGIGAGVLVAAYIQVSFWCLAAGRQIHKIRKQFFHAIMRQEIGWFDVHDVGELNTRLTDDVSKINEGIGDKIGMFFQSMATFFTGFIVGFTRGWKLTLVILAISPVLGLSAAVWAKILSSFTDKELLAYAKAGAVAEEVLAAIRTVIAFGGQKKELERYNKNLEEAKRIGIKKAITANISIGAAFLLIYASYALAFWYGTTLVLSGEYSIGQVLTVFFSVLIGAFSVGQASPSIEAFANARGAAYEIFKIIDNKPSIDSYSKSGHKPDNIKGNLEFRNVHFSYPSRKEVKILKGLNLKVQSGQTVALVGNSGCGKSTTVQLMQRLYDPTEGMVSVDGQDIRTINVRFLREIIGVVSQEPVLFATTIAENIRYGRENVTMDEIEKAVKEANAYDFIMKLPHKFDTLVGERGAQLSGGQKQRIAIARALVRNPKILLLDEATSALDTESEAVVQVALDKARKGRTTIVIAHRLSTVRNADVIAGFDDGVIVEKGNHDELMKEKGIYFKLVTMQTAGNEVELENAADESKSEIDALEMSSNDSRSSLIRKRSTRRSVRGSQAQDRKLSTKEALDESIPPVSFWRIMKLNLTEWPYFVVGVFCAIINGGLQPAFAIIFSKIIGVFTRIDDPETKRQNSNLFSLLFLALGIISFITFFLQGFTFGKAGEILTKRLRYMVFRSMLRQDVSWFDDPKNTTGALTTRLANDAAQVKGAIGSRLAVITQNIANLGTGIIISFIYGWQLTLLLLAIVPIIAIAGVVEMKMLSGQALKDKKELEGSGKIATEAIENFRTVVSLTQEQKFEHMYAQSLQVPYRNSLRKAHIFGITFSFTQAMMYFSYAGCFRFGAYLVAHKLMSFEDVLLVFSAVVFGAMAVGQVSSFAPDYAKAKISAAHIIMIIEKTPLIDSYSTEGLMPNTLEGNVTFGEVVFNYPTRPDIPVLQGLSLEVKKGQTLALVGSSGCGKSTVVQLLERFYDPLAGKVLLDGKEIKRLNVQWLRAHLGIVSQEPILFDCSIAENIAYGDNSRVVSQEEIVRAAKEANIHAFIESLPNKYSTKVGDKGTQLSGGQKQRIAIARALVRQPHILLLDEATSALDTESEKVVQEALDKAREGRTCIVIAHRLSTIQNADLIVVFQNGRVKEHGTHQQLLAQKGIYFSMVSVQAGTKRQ

Take `COc1cccc2ncn(Cc3cn4ccccc4n3)c(=O)c12`: the fold change is 0.944 (inactive) in test [1] (setting [15]) and 1.17 in [1] (setting [16]). Besides, the values for the cell count in test [1] (setting [17]) and in test [1] (setting [18]) were 9180 and 9730, respectively. The z-score in test [2] (setting [19]) is -0.241 (inactive); in test [2] (setting [20]) it was -0.636; in [3], -0.6 (inactive).

As a reminder, the viability is a read-out of living cells in per cent, often relative to untreated cells. On to `C[C@]12CC[C@@H](O)C[C@@H]1CC[C@@H]1[C@@H]2CC[C@]2(C)C(=O)CC[C@@H]12`, for which the survival in test [4] was 13.1 (inactive). In addition, in test [5], the parasite load remaining was 90.4% (inactive) and 71.8% (inactive). In addition, the viability in [5] was 90.3% and 79.5%. In addition, the figures for the fold change in [1] (stronger effect = lower value) and in test [1] (setting [16]) were 0.869 (inactive) and 1.48, respectively. Also, the cell count is 8170 in test [1] (setting [17]) and 9410 in test [1] (setting [18]). Besides, the z-score was 0.119 (inactive) in test [2] (setting [19]) and -0.286 in [2] (setting [20]).

In the case of `CCC1(C)CC(=O)NC(=O)C1`, the survival in test [4] is 3.92 (inactive). Further, the parasite load remaining in [5] is 94.7% (inactive). In addition, the viability in test [5] turned out to be 101%. Besides, the fold change in test [1] (stronger effect = lower value) is 0.856 (inactive) and 0.868 (inactive); in [1] (setting [16]), 1.33 and 1.2. Further, the cell count is 8070 and 7990 in test [1] (setting [17]); 9420 and 9200 in [1] (setting [18]). In addition, the z-score is -0.143 (inactive) and 0.0597 (inactive) in [2] (setting [19]); -0.288 and -0.916 in test [2] (setting [20]).

A word on the inhibition: it is how much of the control response was suppressed. Take `CN1C[C@H](CO)C=C2c3cccc4[nH]cc(c34)C[C@H]21`: the fluorescence slope change in test [6] is 116% (active). In addition, the inhibition in test [7] was 16.6%. The score in [8] was 1.69. Also, the rescue above control in test [9] is 7.23. The cytochrome c release ratio in [10] worked out at 1.6. Besides, in [11], the inhibition of aggregation stood at 44.9%. In addition, the glutamate uptake change in test [12] was -16.1%. This compound also displayed an inclusion score in test [13] of 2. In [14], the aggregation suppression score amounted to 1.67. The survival in test [4] was 7.67 (inactive). The parasite load remaining in [5] was 67.2% (inactive) and 71.4% (inactive). Also, the viability in test [5] was 100% and 77.2%. In addition, the fold change in [1] (stronger effect = lower value) was 0.809 (inactive); in test [1] (setting [16]) it was 1.6. Besides, the figures for the cell count in test [1] (setting [17]) and in test [1] (setting [18]) were 8450 and 10400, respectively.

With `C[N+]1([O-])[C@@H]2CC(OC(=O)[C@H](CO)c3ccccc3)C[C@H]1[C@@H]1O[C@@H]12` (some centres undefined), the fluorescence slope change in test [6] was 76.2% (active). Further, the survival in test [4] is 10.4 (inactive). The parasite load remaining in [5] was 3.97% (inactive) and 96.4% (inactive). Besides, the viability in test [5] is 30.6% and 90.4%. The fold change was 0.882 (inactive) in test [1] (setting [15]) and 1.03 in [1] (setting [16]). The cell count stood at 8380 in test [1] (setting [17]) and 9510 in test [1] (setting [18]). Further, the z-score in test [2] (setting [19]) is -1.22 (inactive); in [2] (setting [20]) it was -0.531.

As to `C[C@]12CCC(=O)CC1CCC1C2CC[C@@]2(C)C1CC[C@]2(C)O` (some centres undefined), the fold change in test [1] (stronger effect = lower value) is 0.938 (inactive); in test [1] (setting [16]), 1.8. Further, the figures for the cell count in test [1] (setting [17]) and in test [1] (setting [18]) were 9370 and 9990, respectively. Further, in [3], the z-score is -0.195 (inactive).

For the compound `C[N+]1(C)C2CC[C@H]1CC(OC(=O)C(CO)c1ccccc1)C2` (some centres undefined), the parasite load remaining in test [5] was 93.5% (inactive). Also, in test [5], the viability stood at 105%. The fold change in test [1] (setting [15]) is 0.955 (inactive); in test [1] (setting [16]), 1.32. For the same compound, the values for the cell count in test [1] (setting [17]) and in [1] (setting [18]) were 8910 and 9340, respectively. Besides, the z-score in test [2] (setting [19]) is 0.0273 (inactive); in test [2] (setting [20]), -0.854.

Consider `Oc1ccc2c3c1OC1c4[nH]c5ccccc5c4C[C@@]4(O)C(C2)N(CC2CC2)CC[C@]314` (some centres undefined), for which the fold change was 0.943 (inactive) in [1] (stronger effect = lower value) and 1.78 in [1] (setting [16]). The cell count in [1] (setting [17]) came out at 8150; in test [1] (setting [18]) it was 8650. The z-score in [3] is -0.925 (inactive).
